In PubChem BioAssay (NCI):
Compounds without any hit were thinned out: in the full panel of roughly 83,000, 20% have a hit.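 Results are percent growth after 48 hours of single-concentration exposure. 100 means growth as in untreated cells, lower positive values show inhibition; negative values down to -100 show cell death.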 Unmarked numbers belong to inactive results. Active and inactive are the calls of the source. How the source made its calls: active means growth percent below 10; inactive means the rest.

What follows are compounds tested on SK-MEL-2 melanoma (assay: NCI-60 one-dose screen, 48 h (100 = growth as untreated, 0 = no growth, -100 = all killed)). Conditions: 10 µM unless noted.

SMILES	growth
O=C1Nc2ccccc2/C1=N/N=C/c1c[nH]c2ccccc12	55.5%
Cc1nc2ccc(C(=O)NCc3cc(C(=O)O)c(C)o3)cc2nc1C	102%
Cc1ccc(S(=O)(=O)NN/C(N)=N\S(=O)(=O)c2cc(C)c(Cl)cc2SCc2ccccc2)cc1	86.9%
COc1ccc(-c2nnc(SCC(=O)NC3=NN=C(c4ccccc4)CS3)o2)cc1	103%
Cn1ncc2c(Nc3ccc(Br)cc3)nc(Nc3ccc(Br)cc3)nc21	47.6%
Cc1cn(C2CCCCC2)c(=O)[nH]c1=O	127%
Cl.Fc1c[c-]c(-c2ccccn2)c(F)c1.[Pt].c1ccc(P(c2ccccc2)C([PH+](c2ccccc2)c2ccccc2)[PH+](c2ccccc2)c2ccccc2)cc1	7.06% (active)
N=C(N)c1ccc(-c2ccc(-c3ccc(Cl)c(Cl)c3)o2)cc1	102%
Cc1cc(=O)c2cc3nc(-c4cccnc4)oc3c(Br)c2o1	131%
C=C1C(=O)O[C@H]2[C@H]1CC/C(COC(=O)/C=C/C(=O)NCc1ccc(Cn3c(=O)sn(-c4ccccc4)c3=O)cc1)=C\CC[C@@]1(C)O[C@@H]21	-13.6% (active)
Cc1ccc(/C=C(\C#N)n2nnc3cc(Cl)c(Cl)cc32)cc1	26%
N=C(N)c1ccc(-c2ccc(-c3ccc(Cl)c(Cl)c3)o2)nc1	108%
COc1ccccc1C(=O)NC(=S)Nc1ccc(-c2nc3ccccc3[nH]2)cc1	109%
COC(=O)c1ccc2oc(NC(=O)c3ccc(N4CCOCC4)c([N+](=O)[O-])c3)nc2c1	99.5%
COC(=O)c1ccc(CSc2nnc(-c3ccncc3)o2)cc1	102%
N#C/C(=C\c1ccc2c(c1)OCO2)n1nnc2ccccc21	21.6%
O=C(NC(=S)Nc1ccc(-c2nc3ccccc3[nH]2)cc1)c1ccc2ccccc2c1	98.2%
COc1cc2c(c(OC)c1OC)C(=O)/C(=C/c1cc(C)c(O)c(C)c1)S2	43.6%
COc1ccc(-c2cc(-c3ccc(Nc4nc(Nc5ccccc5)nc(Nc5ccc(Cl)cc5)n4)cc3)nc(N)c2C#N)cc1	-33% (active)
Cc1c(Cl)cccc1NS(=O)(=O)c1ccccc1	132%

SMILES	growth
CCn1c(Sc2nnc(NC(C)=O)s2)nc2c1c(=O)n(C)c(=O)n2C	103%
NS(=O)(=O)c1cn(-c2ncnc3nc[nH]c23)ccc1=O	95.4%
CN1C(=O)CCC(N2C(=O)c3cccc(NCCOCCOCCNC(=O)c4cc5c(o4)C(=O)c4ccccc4C5=O)c3C2=O)C1=O (centres undefined)	6.39% (active)
COc1ccc(Nc2ncc(Br)c(NCCCNC(=O)C3CCC3)n2)cc1	42.1%
COc1ccccc1NC(=O)Nc1ccc(-c2nc3ccccc3o2)cc1	130%
N#C/C=C(\c1ccc([N+](=O)[O-])cc1)n1nnc2cc(Cl)c(Cl)cc21	65.8%
O=C(c1ccccc1)c1ccc(N2C(=O)C3C4c5ccccc5C(/C=C/C(=O)c5ccccn5)(c5ccccc54)C3C2=O)cc1 (centres undefined)	74.7%
Cc1cc(-c2ccc(N(C)C)cc2)c2sc(=O)[nH]c2n1	56%
N#Cc1c(NC(=O)c2ccccc2I)sc2c1CCCC2	26.4%
C[C@@H]1CC[C@@H]2[C@@H]1[C@H](OC(=O)/C=C/c1ccccc1)[C@]1(CCCOCCOCCOCCOC(=O)CCCC[C@@H]3SC[C@@H]4NC(=O)N[C@@H]43)C[C@@H](OC(=O)CO)[C@@]2(C)O1	108%
CCn1c(Sc2nnc(NC(=O)CCN3CCCC3)s2)nc2c1c(=O)n(C)c(=O)n2C	108%
Cl.Fc1c[c-]c(-c2ccccn2)c(F)c1.[Pt].c1ccc([PH+](C[PH+](c2ccccc2)c2ccccc2)c2ccccc2)cc1	-74.6% (active)
CCCCCCCC/C=C/CCCCCCCC1=NCC[N+]1(CCO)CCO	102%
CCOC(=O)N1CCc2c(sc3c2C(=O)N[C@H](c2ccc(OC)cc2)N3)C1	96.5%
CCOc1ccc(-c2nc3ccc(-c4nc5ccc(N6CCN(C)CC6)cc5[nH]4)cc3[nH]2)cc1OCC	-17.5% (active)
O=C(NCCN1CCC(O)CC1)c1cc2c(o1)C(=O)c1ccccc1C2=O	-66.1% (active)
Cl.Fc1c[c-]c(-c2ccccn2)c(F)c1.[Pt].c1ccc([PH+](c2ccccc2)c2ccccc2[PH+](c2ccccc2)c2ccccc2)cc1	-82.1% (active)
O=C(NCCOCCOCCOCCNC(=O)c1cc2c(o1)C(=O)c1ccccc1C2=O)NC12CC3CC(CC(C3)C1)C2	-17.9% (active)
COc1ccc(/C=C(\C#N)n2nnc3ccccc32)cc1	38.5%
